Experimental data: PubChem BioAssay (NCI)
Where “and” joins values, the source holds several entries; their conditions need not be identical. Identical values can stand only once. This is part of a sample that, as a whole, favours compounds with a hit. Of some 83,000 tested, about 20% had one in any assay.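 The endpoint reported here, percent growth, reads 100 for growth as untreated, 0 for no net growth and -100 for all cells dead.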 Calls of active or inactive are those of the source. Rule for the calls: active = growth percent below 10; inactive = the rest.

Experiments:
Experiment in all cases: NCI-60 one-dose screen, 48 h (100 = growth as untreated, 0 = no growth, -100 = all killed)
Conditions in all cases: 10 µM unless noted
SK-MEL-2 melanoma = test system: SK-MEL-2 melanoma
EKVX NSCLC = test system: EKVX NSCLC
SN12C renal = test system: SN12C renal
UO-31 renal = test system: UO-31 renal
ACHN renal = test system: ACHN renal
CAKI-1 renal = test system: CAKI-1 renal
A498 renal = test system: A498 renal
HL-60(TB) leukemia = test system: HL-60(TB) leukemia
CCRF-CEM leukemia = test system: CCRF-CEM leukemia
MOLT-4 leukemia = test system: MOLT-4 leukemia
SR leukemia = test system: SR leukemia
RPMI-8226 leukemia = test system: RPMI-8226 leukemia
OVCAR-8 ovarian = test system: OVCAR-8 ovarian
OVCAR-4 ovarian = test system: OVCAR-4 ovarian
SK-OV-3 ovarian = test system: SK-OV-3 ovarian
IGROV1 ovarian = test system: IGROV1 ovarian
OVCAR-3 ovarian = test system: OVCAR-3 ovarian
HS 578T breast = test system: HS 578T breast
TK-10 renal = test system: TK-10 renal
OVCAR-5 ovarian = test system: OVCAR-5 ovarian

Measured: growth

CC[C@H](C)[C@H](NC(=O)[C@H]1CCCCN1C)C(=O)N(C)[C@H](C[C@@H](OC(C)=O)c1cccc(C(=O)N[C@@H](Cc2ccccc2)C[C@H](C)C(=O)OC)n1)C(C)C
active: A498 renal -5.01% | HL-60(TB) leukemia -42.9% | OVCAR-3 ovarian -18.1%
inactive: SK-MEL-2 melanoma 22.1% | EKVX NSCLC 53.4% | SN12C renal 29.8% | UO-31 renal 40.7% | ACHN renal 24.6% | CAKI-1 renal 25.4% | CCRF-CEM leukemia 14.4% | MOLT-4 leukemia 13.6% | SR leukemia 12.2% | RPMI-8226 leukemia 20% | OVCAR-8 ovarian 12% | OVCAR-4 ovarian 48.8% | SK-OV-3 ovarian 13.8% | IGROV1 ovarian 29% | HS 578T breast 19.9%

O=C(O)c1ccccc1N(CCO)CCCl
inactive: SK-MEL-2 melanoma 116% | EKVX NSCLC 118% | SN12C renal 98.3% | UO-31 renal 88.2% | TK-10 renal 117% | CAKI-1 renal 112% | A498 renal 100% | HL-60(TB) leukemia 53.8% | MOLT-4 leukemia 98.3% | SR leukemia 84.2% | RPMI-8226 leukemia 103% | OVCAR-8 ovarian 101% | OVCAR-5 ovarian 92.3% | OVCAR-4 ovarian 108% | SK-OV-3 ovarian 108% | OVCAR-3 ovarian 111% | HS 578T breast 120%
active: CCRF-CEM leukemia -3.53%

CC[C@H](C)[C@H]1O[C@]2(C=C[C@@H]1C)C[C@@H]1C[C@@H](C/C=C(\C)[C@@H](O[C@H]3C[C@H](OC)[C@@H](O[C@H]4C[C@H](OC)[C@@H](NC)[C@H](C)O4)[C@H](C)O3)[C@@H](C)/C=C/C=C3\CO[C@@H]4[C@H](O)C(C)=C[C@@H](C(=O)O1)[C@]34O)O2
inactive: CAKI-1 renal 18.7%
active: SK-MEL-2 melanoma -54.5% | EKVX NSCLC -40.9% | SN12C renal -47.5% | UO-31 renal -63.2% | TK-10 renal -76% | A498 renal -7.23% | HL-60(TB) leukemia -59.8% | MOLT-4 leukemia -42.3% | SR leukemia -32.4% | OVCAR-5 ovarian -34.5% | OVCAR-4 ovarian -1.85% | SK-OV-3 ovarian -36.6% | IGROV1 ovarian -31.9% | OVCAR-3 ovarian -68.8% | HS 578T breast -42.9%

CC[C@H](C)[C@H](NC(=O)[C@H]1CCCCN1C)C(=O)N(C)[C@H](C(=O)NC12CC(C(=O)N[C@@H](Cc3ccccc3)C[C@H](C)C(=O)OC)(C1)C2)C(C)C
inactive: SK-MEL-2 melanoma 89.3% | EKVX NSCLC 102% | SN12C renal 99% | UO-31 renal 95.1% | ACHN renal 106% | CAKI-1 renal 95.9% | A498 renal 112% | HL-60(TB) leukemia 114% | CCRF-CEM leukemia 103% | MOLT-4 leukemia 104% | SR leukemia 114% | RPMI-8226 leukemia 108% | OVCAR-8 ovarian 96.8% | OVCAR-5 ovarian 98.4% | OVCAR-4 ovarian 90.8% | IGROV1 ovarian 105% | OVCAR-3 ovarian 101% | HS 578T breast 118%

CC(C)CCC1C(=O)NC(=O)NC1=O
inactive: SK-MEL-2 melanoma 81.8% | EKVX NSCLC 96.1% | SN12C renal 96.3% | UO-31 renal 86.9% | TK-10 renal 84.5% | CAKI-1 renal 102% | A498 renal 86.6% | HL-60(TB) leukemia 99.7% | MOLT-4 leukemia 99.1% | SR leukemia 93.5% | RPMI-8226 leukemia 113% | OVCAR-8 ovarian 98.4% | OVCAR-4 ovarian 99.2% | SK-OV-3 ovarian 88.2% | IGROV1 ovarian 96% | OVCAR-3 ovarian 101%

O=C/C=C/c1ccco1
inactive: SK-MEL-2 melanoma 108% | EKVX NSCLC 100% | SN12C renal 101% | UO-31 renal 88.9% | TK-10 renal 97.7% | CAKI-1 renal 95.6% | A498 renal 96.9% | CCRF-CEM leukemia 100% | MOLT-4 leukemia 98.9% | SR leukemia 99.4% | RPMI-8226 leukemia 102% | OVCAR-8 ovarian 100% | OVCAR-4 ovarian 105% | SK-OV-3 ovarian 96.1% | IGROV1 ovarian 106% | OVCAR-3 ovarian 110%

COc1ccc(C(C#N)C(C)=O)cc1 (stereo unspecified)
inactive: SK-MEL-2 melanoma 103% | EKVX NSCLC 108% | SN12C renal 102% | UO-31 renal 90.4% | ACHN renal 99.8% | CAKI-1 renal 95.3% | A498 renal 96.8% | HL-60(TB) leukemia 110% | CCRF-CEM leukemia 98.6% | MOLT-4 leukemia 99.7% | SR leukemia 98.8% | RPMI-8226 leukemia 101% | OVCAR-8 ovarian 95.5% | OVCAR-5 ovarian 95.3% | OVCAR-4 ovarian 131% | SK-OV-3 ovarian 99% | IGROV1 ovarian 114% | OVCAR-3 ovarian 108%

CN1CCc2cc3c(cc2C1O)OCO3 (stereo unspecified)
inactive: SK-MEL-2 melanoma 76.1% and 108% | EKVX NSCLC 107% and 92.8% | SN12C renal 112% and 99.6% | UO-31 renal 101% and 82.7% | TK-10 renal 112% and 111% | CAKI-1 renal 87.5% and 95.4% | A498 renal 121% and 98% | HL-60(TB) leukemia 99.7% | CCRF-CEM leukemia 86.8% and 103% | MOLT-4 leukemia 111% | SR leukemia 101% | RPMI-8226 leukemia 94.4% | OVCAR-8 ovarian 102% and 109% | OVCAR-5 ovarian 94.6% and 94.1% | OVCAR-4 ovarian 108% | IGROV1 ovarian 117% and 108% | OVCAR-3 ovarian 17.1% and 105%

CN(C)c1ccc(N)cc1
inactive: SK-MEL-2 melanoma 94.2% and 71.7% | EKVX NSCLC 96.2% and 32.4% | SN12C renal 96.2% and 64.7% | UO-31 renal 75% | ACHN renal 99.5% and 64.9% | CAKI-1 renal 78.2% | A498 renal 108% and 62.7% | HL-60(TB) leukemia 95.1% and 38.5% | CCRF-CEM leukemia 87.5% and 36% | MOLT-4 leukemia 100% and 63.4% | SR leukemia 99% and 33.6% | RPMI-8226 leukemia 93.6% and 21% | OVCAR-8 ovarian 93.7% and 30.2% | OVCAR-4 ovarian 97.6% and 39.6% | SK-OV-3 ovarian 90% and 70.4% | OVCAR-3 ovarian 106% and 32.4%

C[C@]12CCC3[C@@H](C[C@@H]4SC(Nc5ccccc5)=N[C@@]45CC(=O)CC[C@]35C)[C@@H]1CCC2=O (stereo partly specified)
active: SK-MEL-2 melanoma 6.9% | SN12C renal -8.78% | UO-31 renal -89% | TK-10 renal -4.55% | CAKI-1 renal -45.6% | HL-60(TB) leukemia 6.25% | CCRF-CEM leukemia 3.23% | MOLT-4 leukemia -5.8% | SR leukemia -5.37% | RPMI-8226 leukemia -14.8% | OVCAR-8 ovarian -5.35% | IGROV1 ovarian -11.3% | OVCAR-3 ovarian -9.98%
inactive: EKVX NSCLC 49.4% | A498 renal 63.7% | OVCAR-5 ovarian 31.2% | OVCAR-4 ovarian 31.7% | SK-OV-3 ovarian 56.9% | HS 578T breast 41%

C(=NC1CCCCC1)=NC1CCCCC1
inactive: SK-MEL-2 melanoma 92.8% and 94.4% | EKVX NSCLC 41.3% | SN12C renal 100% and 82.2% | UO-31 renal 98% and 76.9% | ACHN renal 97.5% | CAKI-1 renal 91.3% and 88.7% | A498 renal 104% and 51.2% | HL-60(TB) leukemia 118% and 46.3% | CCRF-CEM leukemia 77.3% | MOLT-4 leukemia 101% and 86.1% | SR leukemia 89.5% and 83.7% | OVCAR-5 ovarian 89.7% and 90.7% | OVCAR-4 ovarian 107% and 59.9% | SK-OV-3 ovarian 109% and 91.6% | OVCAR-3 ovarian 117% and 73% | HS 578T breast 91.8%

Cc1cc(N(CCCl)CCCl)ccc1/C=N\NC(=O)c1cccnc1
active: A498 renal -85.4% and -89.4%
inactive: SK-MEL-2 melanoma 77.4% and 114% | EKVX NSCLC 97.9% and 95.8% | SN12C renal 67.8% and 75.5% | UO-31 renal 80.3% and 83.4% | TK-10 renal 89.2% and 103% | CAKI-1 renal 36.2% and 41.5% | HL-60(TB) leukemia 60% | CCRF-CEM leukemia 60.2% and 62.1% | MOLT-4 leukemia 49.6% and 60.5% | SR leukemia 23.4% and 54.5% | RPMI-8226 leukemia 85.7% and 86.1% | OVCAR-8 ovarian 88.4% and 80.2% | OVCAR-5 ovarian 33.9% and 74% | OVCAR-4 ovarian 93.2% and 80.5% | SK-OV-3 ovarian 74.2% and 102% | IGROV1 ovarian 79.9% and 82.6% | OVCAR-3 ovarian 104% and 101% | HS 578T breast 98.3% and 103%

Cc1cc(NC(=O)NCCCOc2ccc(N3C(N)=NC(N)=NC3(C)C)cc2Cl)ccc1S(=O)(=O)F
inactive: SK-MEL-2 melanoma 42.2% | EKVX NSCLC 43% | SN12C renal 27.8% | UO-31 renal 94.9% | ACHN renal 72.6% | CAKI-1 renal 107% | A498 renal 94.6% | HL-60(TB) leukemia 29.1% | CCRF-CEM leukemia 32.4% | MOLT-4 leukemia 37.5% | SR leukemia 22.4% | RPMI-8226 leukemia 36.6% | OVCAR-5 ovarian 43.1% | OVCAR-4 ovarian 34.5% | IGROV1 ovarian 25% | OVCAR-3 ovarian 24.2% | HS 578T breast 60.3%

COC1C(O)CC(OC2CC(Oc3cc4cc5c(c(O)c4c(O)c3C)C(=O)[C@@H](OC3CC(OC4CC(OC6CC(C)(O)C(OC(C)=O)C(C)O6)C(O)C(C)O4)C(O)C(C)O3)[C@H]([C@H](OC)C(=O)[C@@H](O)[C@@H](C)O)C5)OC(C)C2OC(C)=O)OC1C (stereo partly specified)
active: SK-MEL-2 melanoma -42.1% | EKVX NSCLC -12.7% | SN12C renal 7.02% | UO-31 renal -12.5% | TK-10 renal 2.86% | ACHN renal 2.04% | CAKI-1 renal -25.9% | HL-60(TB) leukemia -23.8% | MOLT-4 leukemia 1.77% | SR leukemia 1.63% | RPMI-8226 leukemia -30.8% | OVCAR-4 ovarian 4.26% | IGROV1 ovarian -23.8% | OVCAR-3 ovarian -9.73%

C=CCOC(=O)C(Br)CC (stereo unspecified)
inactive: SK-MEL-2 melanoma 106% | EKVX NSCLC 107% | SN12C renal 111% | UO-31 renal 94.6% | TK-10 renal 103% | CAKI-1 renal 101% | A498 renal 90.4% | HL-60(TB) leukemia 101% | CCRF-CEM leukemia 107% | MOLT-4 leukemia 102% | SR leukemia 100% | RPMI-8226 leukemia 112% | OVCAR-8 ovarian 106% | OVCAR-5 ovarian 113% | OVCAR-4 ovarian 108% | IGROV1 ovarian 115% | OVCAR-3 ovarian 105% | HS 578T breast 104%
